Data on 3 compounds can be found in PubChem BioAssay (EPA / NIEHS).

Results filed as inconclusive are left out. Calls of active or inactive are those of the source. Rule for the calls: active = hit-call score of the fitted dose curve at least 0.9, where 1 is the maximum; inconclusive = response in the unintended direction; inactive = score below 0.9.

Test [1] deals with Cellular tumor antigen p53 (Homo sapiens) (UniProt P04637). Description: TOX21_p53_BLA_p2_ratio: Tox21 HCT-116 p53 Agonism Beta-lactamase Assay, Ratio, Phase 2 (AID 2283592). Put shortly:
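HCT116 cells carrying a p53-responsive beta-lactamase reporter were plated, incubated 5 h at 37C, then dosed with compounds in DMSO (217-fold dilution) for 16 h. CCF4-AM substrate was added for 2 h at room temperature; the 460/530 nm emission ratio gave gain-of-signal activity relative to DMSO.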

Test [2] is described as follows: TOX21_p53_BLA_p3_viability: Viability Assessment in the Tox21 HCT-116 p53 Agonism Beta-lactamase Assay, Phase 3 (AID 2283593).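 Note: cells exposed to compound for 16 h before reading.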 Put shortly: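 HCT-116 cells (4000/well) rested 5 h at 37C, then got DMSO compounds by pin tool (217-fold dilution) for 16 h at 37C, 5% CO2. After the bla read, CellTiter-Glo was added and luminescence read at 30 min, room temperature.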

Chain of Cellular tumor antigen p53 (Homo sapiens) (P04637 whole entry, looked up): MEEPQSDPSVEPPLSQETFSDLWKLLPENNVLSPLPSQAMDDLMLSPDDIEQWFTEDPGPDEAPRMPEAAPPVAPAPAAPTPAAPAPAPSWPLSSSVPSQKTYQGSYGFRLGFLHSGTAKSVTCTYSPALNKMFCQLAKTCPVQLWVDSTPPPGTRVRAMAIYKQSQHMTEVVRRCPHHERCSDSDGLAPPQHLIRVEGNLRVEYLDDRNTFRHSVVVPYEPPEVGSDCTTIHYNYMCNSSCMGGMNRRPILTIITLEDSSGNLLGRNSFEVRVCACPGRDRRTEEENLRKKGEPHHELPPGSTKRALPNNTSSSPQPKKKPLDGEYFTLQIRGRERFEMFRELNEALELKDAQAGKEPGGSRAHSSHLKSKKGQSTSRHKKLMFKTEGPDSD

Regarding `CC(=O)Oc1c(C)c(C)c2c(c1C)CC[C@@](C)(CCC[C@H](C)CCC[C@H](C)CCCC(C)C)O2`, the outcome in test [1] and in test [2] was inactive.

For `CC(C)(CO)CO`, the outcome in test [1] and in test [2] was inactive.

As for `CCC(C)(CCCC(C)C)OC(C)=O` (stereo not given), the result in test [1] was inactive.
